Results taken from PubChem BioAssay (Tox21).
Results filed as inconclusive are left out. Activity calls are given as the source filed them. Calls follow the shape of the dose curve; as a rule, active = well fitted curve in the direction sought with a large enough effect in the repeat runs; inconclusive = weak or mixed curves; inactive = no such curve, though single readings can be large; an effect the other way counts as inactive or inconclusive.

Experiments:
[1] = qHTS RealTime-Glo MT Cell Viability Assay in HEK293 cells - 0 hour (AID 1224880); conditions: RealTime-Glo luminescence; series mostly up to 76.8 µM; also: top concentration of the series differs between compounds; nearly all actives have a fitted effect of over 45% in size
Procedure, shortened: (§1)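 HEK293 cells mixed with RealTime-Glo reagents (NanoLuc plus cell-permeant prosubstrate) at 600 cells/well, preincubated 5 h at 37 C/5% CO2, then given 23 nL compound in DMSO. Nonlytic luminescence from viable cells was read at 0, 8, 16, 24, 32 and 40 h.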

[2] = A CellTox Green Cytotoxicity Assay to monitor cytotoxicity in HEK293 cells - 32 hour (AID 1224881); conditions: CellTox Green fluorescence; series mostly up to 76.8 µM; also: nearly all actives have a fitted effect of over 40% in size
Procedure, shortened: (§2)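 HEK293 cells premixed with CellTox Green dye were seeded at 600 cells/well and left 5 h at 37 C/5% CO2 before pin transfer of 23 nL compound in DMSO. Fluorescence from dye bound to dead-cell DNA was read during 40 h treatment.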

[3] = A CellTox Green Cytotoxicity Assay to monitor cytotoxicity in HepG2 cells - 0 hour (AID 1224882); conditions: CellTox Green fluorescence; series mostly up to 76.8 µM; also: nearly all actives have a fitted effect of over 35% in size
Procedure, shortened: (§3)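 HepG2 cells were seeded together with the CellTox Green dye at 600 cells/well, left 5 h at 37 C/5% CO2, then given compounds in DMSO. Fluorescence from dye bound to dead-cell DNA was read repeatedly over 40 h of treatment at 37 C.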

[4] = A CellTox Green Cytotoxicity Assay to monitor cytotoxicity in HepG2 cells - 32 hour (AID 1224883); conditions: CellTox Green fluorescence; series mostly up to 76.8 µM; also: nearly all actives have a fitted effect of over 50% in size
Procedure, shortened: as §3

[5] = A CellTox Green Cytotoxicity Assay to monitor cytotoxicity in HEK293 cells - 8 hour (AID 1224884); conditions: CellTox Green fluorescence; series mostly up to 76.8 µM; also: nearly all actives have a fitted effect of over 35% in size
Procedure, shortened: as §2

[6] = qHTS RealTime-Glo MT Cell Viability Assay in HepG2 cells - 16 hour (AID 1224885); conditions: RealTime-Glo luminescence; series mostly up to 76.8 µM; also: nearly all actives have a fitted effect of over 50% in size
Procedure, shortened: (§4)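 Cells + NanoLuc/prosubstrate dispensed (600 cells/well) → 5 h at 37 C/5% CO2 → compounds in DMSO transferred → 40 h incubation at 37 C, luminescence read at 0, 8, 16, 24, 32, 40 h.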

[7] = qHTS RealTime-Glo MT Cell Viability Assay in HEK293 cells - 24 hour (AID 1224886); conditions: RealTime-Glo luminescence; series mostly up to 76.8 µM; also: nearly all actives have a fitted effect of over 50% in size; also: potency is read from the fitted curve at half-maximal effect; as to activity change, negative = cytotoxicity: top concentration of the series differs between compounds
Procedure, shortened: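 Tox21 10K qHTS, HEK293, 600 cells/well, RealTime-Glo reagent co-dispensed with cells; 5 h preincubation, compound by pintool, 37 C, luminescence at 0–40 h.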

[8] = qHTS RealTime-Glo MT Cell Viability Assay in HEK293 cells - 8 hour (AID 1224887); conditions: RealTime-Glo luminescence; series mostly up to 76.8 µM; also: nearly all actives have a fitted effect of over 50% in size; also: potency is read from the fitted curve at half-maximal effect; as to activity change, negative = cytotoxicity: top concentration of the series differs between compounds
Procedure, shortened: as §1

[9] = A CellTox Green Cytotoxicity Assay to monitor cytotoxicity in HEK293 cells - 16 hour (AID 1224888); conditions: CellTox Green fluorescence; series mostly up to 76.8 µM; also: nearly all actives have a fitted effect of over 35% in size
Procedure, shortened: as §2

[10] = qHTS RealTime-Glo MT Cell Viability Assay in HepG2 cells - 0 hour (AID 1224889); conditions: RealTime-Glo luminescence; series mostly up to 76.8 µM; also: nearly all actives have a fitted effect of over 50% in size; also: potency is read from the fitted curve at half-maximal effect
Procedure, shortened: as §4
% is scaled to controls: 0 for no effect and ±100 for the full control effect.

C[C@]12CC[C@H]3[C@@H](CCC4=CC(=O)CC[C@@H]43)[C@@H]1CC[C@@H]2OC(=O)CCC1CCCCC1
inactive: Potency [1] | Potency [2] | Potency [3] | Potency [4] | Potency [5] | Potency [6] | Potency [7] | Potency [8] | Potency [9] | Potency [10]

O=C(OC1CCCCC1)c1ccccc1C(=O)OC1CCCCC1
inactive: Potency [1] | Potency [2] | Potency [3] | Potency [4] | Potency [5] | Potency [6] | Potency [7] | Potency [8] | Potency [9] | Potency [10]

NC(=O)C(Cl)(Cl)Cl
inactive: Potency [1] | Potency [2] | Potency [3] | Potency [4] | Potency [5] | Potency [6] | Potency [7] | Potency [8] | Potency [9] | Potency [10]

O=C(NC(=O)c1c(F)cccc1F)Nc1ccc(OC(F)(F)C(F)OC(F)(F)F)c(Cl)c1 (centres undefined)
inactive: Potency [1] | Potency [2] | Potency [3] | Potency [4] | Potency [5] | Potency [6] | Potency [7] | Potency [8] | Potency [9] | Potency [10]

CCOP(=S)(Oc1ccc([N+](=O)[O-])cc1)c1ccccc1 (centres undefined)
inactive: Potency [1] | Potency [2] | Potency [3] | Potency [4] | Potency [5] | Potency [6] | Potency [7] | Potency [8] | Potency [9] | Potency [10]

COC(=O)C(Br)CBr (centres undefined)
inactive: Potency [1] | Potency [2] | Potency [3] | Potency [4] | Potency [5] | Potency [6] | Potency [7] | Potency [8] | Potency [9] | Potency [10]

N#CCc1ccccc1
inactive: Potency [1] | Potency [2] | Potency [3] | Potency [4] | Potency [5] | Potency [6] | Potency [7] | Potency [8] | Potency [9] | Potency [10]

COC(=O)C(Cl)C(=O)OC
inactive: Potency [1] | Potency [2] | Potency [3] | Potency [4] | Potency [5] | Potency [6] | Potency [7] | Potency [8] | Potency [9] | Potency [10]

CCCCCCCCOC(=O)c1ccc(C(=O)OCCCCCCCC)c(C(=O)OCCCCCCCC)c1
inactive: Potency [1] | Potency [2] | Potency [3] | Potency [4] | Potency [5] | Potency [6] | Potency [7] | Potency [8] | Potency [9] | Potency [10]

c1ccoc1
inactive: Potency [1] | Potency [2] | Potency [3] | Potency [4] | Potency [5] | Potency [6] | Potency [7] | Potency [8] | Potency [9] | Potency [10]

COC(N)=O
inactive: Potency [1] | Potency [2] | Potency [3] | Potency [4] | Potency [5] | Potency [6] | Potency [7] | Potency [8] | Potency [9] | Potency [10]

O=C=Nc1ccc(Cl)cc1
inactive: Potency [1] | Potency [2] | Potency [3] | Potency [4] | Potency [5] | Potency [6] | Potency [7] | Potency [8] | Potency [9] | Potency [10]

O=C(O)C(F)(F)C(F)(F)C(F)(F)C(F)(F)C(F)(F)C(F)(F)C(F)(F)C(F)(F)C(F)(F)F
inactive: Potency [1] | Potency [2] | Potency [3] | Potency [4] | Potency [5] | Potency [6] | Potency [7] | Potency [8] | Potency [9] | Potency [10]

C/C=C/C=O
inactive: Potency [1] | Potency [2] | Potency [3] | Potency [4] | Potency [5] | Potency [6] | Potency [7] | Potency [8] | Potency [9] | Potency [10]

O=C(CBr)c1ccccc1
inactive: Potency [1] | Potency [2] | Potency [3] | Potency [4] | Potency [5] | Potency [6] | Potency [7] | Potency [8] | Potency [9] | Potency [10]

C=CCCl
inactive: Potency [1] | Potency [2] | Potency [3] | Potency [4] | Potency [5] | Potency [6] | Potency [7] | Potency [8] | Potency [9] | Potency [10]

CCN(C)N=O
inactive: Potency [1] | Potency [2] | Potency [3] | Potency [4] | Potency [5] | Potency [6] | Potency [7] | Potency [8] | Potency [9] | Potency [10]

CCCN(CCCl)c1c([N+](=O)[O-])cc(C(F)(F)F)cc1[N+](=O)[O-]
inactive: Potency [1] | Potency [2] | Potency [3] | Potency [4] | Potency [5] | Potency [6] | Potency [7] | Potency [9] | Potency [10]
active: Potency [8] 38.9 µM

CC(=O)NC1CCSC1=O (centres undefined)
inactive: Potency [1] | Potency [2] | Potency [3] | Potency [4] | Potency [5] | Potency [6] | Potency [7] | Potency [8] | Potency [9] | Potency [10]

Clc1cccc(SC2CCNCC2)n1
inactive: Potency [1] | Potency [2] | Potency [3] | Potency [4] | Potency [5] | Potency [6] | Potency [7] | Potency [8] | Potency [9] | Potency [10]

C[C@H]1CNCCc2ccc(Cl)cc21
inactive: Potency [1] | Potency [2] | Potency [3] | Potency [4] | Potency [5] | Potency [6] | Potency [7] | Potency [8] | Potency [9] | Potency [10]

Brc1ccccc1
inactive: Potency [1] | Potency [2] | Potency [3] | Potency [4] | Potency [5] | Potency [6] | Potency [7] | Potency [8] | Potency [9] | Potency [10]

CCOP(=S)(OCC)SCn1nnc2ccccc2c1=O
active: Potency [7] 21.9 µM | Potency [8] 21.9 µM | Potency [10] 24.5 µM
inactive: Potency [1] | Potency [2] | Potency [3] | Potency [4] | Potency [5] | Potency [9]

CO[C@@H]1[C@H](OC(=O)NC(=O)CCl)CC[C@]2(CO2)[C@H]1[C@@]1(C)O[C@@H]1CC=C(C)C
inactive: activity change, negative = cytotoxicity [1] 1.11% [at 15.8 µM] | cytotoxicity increase [2] -3.65% [at 15.8 µM] | cytotoxicity [3] 1.46% [at 15.8 µM] | cytotoxicity increase [4] -1.39% [at 15.8 µM] | cytotoxicity increase [5] -6.32% [at 15.8 µM] | activity change, negative = cytotoxic [6] 1.78% [at 15.8 µM] | activity change, negative = cytotoxicity [7] 14.6% [at 15.8 µM] | activity change, negative = cytotoxicity [8] 6.68% [at 15.8 µM] | activity change [9] -10.6% [at 15.8 µM, hits give high values] | activity change, negative = cytotoxicity [10] 0.756% [at 15.8 µM]
